Screening results: PubChem, several laboratories
An excerpt weighted towards active compounds, which were near 0.82% of everything screened.
Cardiac RTF inh = cardiac RTF calcium desensitization | inhibition, % at 7.15 µM | IANBD-labeled cardiac RTF, Ca2+ fluorescence | P19429+P45379 | actives 0.12% (n = 340,000);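 active = inhibition above the mean inhibition of all tested compounds plus 3 SD, cut at about 17% in these data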;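 also: assay run at fixed EC70 calcium of 1.6 mM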
RTF Ca sens act = increases calcium sensitivity of human cardiac regulated thin filaments | P19429+P45379 | IANBD-labeled TnC RTF fluorescence at EC20 calcium; 0% EC20 calcium, 100% full calcium | activation, % at 7.2 µM | actives 0.24% (n = 340,000) | AID 493008;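 active = activation above the mean over all tested compounds plus 3 SD, cut at about 30% in these data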;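 also: rise in fluorescence read as greater calcium sensitivity of cardiac thin filaments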
eLon inh = inhibits E. coli Lon protease; P0A9M0; purified E. coli Lon protease, fluorescence polarization; inhibition, % at 7.94 µM; actives 0.42% (n = 360,000); in the data active = inhibition above about 13%, passing the limit was not always enough;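 also: 0% = enzyme with probe and DMSO and 100% = no enzyme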
C-LANA FP = blocks KSHV LANA C-terminal domain binding to DNA; MBP-C-LANA/FAM-LBS DNA binding, fluorescence polarization; actives 0.078% (n = 340,000); inhibition, % at 9 µM;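 active = highest replicate inhibition at or above 60% at 9 µM, even if other replicates fall short; inactive = all replicates below 60% inhibition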;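 also: 0% = neutral control wells and 100% = 4 µM acridine orange control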
Keap1-Nrf2 PPI = disrupts human Keap1 binding to Nrf2 peptide | actives 0.15% (n = 340,000) | AID 504523 | inhibition, % at 9.4 µM | Q14145 | Keap1 Kelch-Nrf2 peptide fluorescence polarization, 1536-well; in the data active = inhibition above about 12%;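 also: human Keap1 Kelch domain with fluorescein labeled Nrf2 9mer peptide probe; 0% = neutral control wells and 100% = peptide positive control; higher means more block of Keap1 binding to Nrf2 peptide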
Target sequence (Q14145 whole entry, looked up, the tested form may be a part): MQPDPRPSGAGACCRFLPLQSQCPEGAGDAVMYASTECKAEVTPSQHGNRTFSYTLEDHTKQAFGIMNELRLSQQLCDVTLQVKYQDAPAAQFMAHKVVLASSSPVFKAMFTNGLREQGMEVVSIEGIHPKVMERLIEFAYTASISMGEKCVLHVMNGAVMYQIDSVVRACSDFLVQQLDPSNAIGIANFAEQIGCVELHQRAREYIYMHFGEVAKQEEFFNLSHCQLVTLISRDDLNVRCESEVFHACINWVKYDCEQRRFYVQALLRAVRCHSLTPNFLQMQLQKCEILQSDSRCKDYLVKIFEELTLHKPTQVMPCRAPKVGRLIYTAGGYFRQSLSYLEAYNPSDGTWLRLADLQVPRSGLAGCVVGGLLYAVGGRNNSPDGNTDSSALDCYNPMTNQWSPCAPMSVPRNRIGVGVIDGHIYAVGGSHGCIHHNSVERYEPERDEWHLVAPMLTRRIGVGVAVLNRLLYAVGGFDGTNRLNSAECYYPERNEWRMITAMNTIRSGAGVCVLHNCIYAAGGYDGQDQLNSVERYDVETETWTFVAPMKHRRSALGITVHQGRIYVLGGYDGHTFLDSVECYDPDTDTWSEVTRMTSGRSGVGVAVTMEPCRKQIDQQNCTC
RTF inh confirm = cardiac RTF calcium sensitivity inhibition, confirmation; shares compounds with Cardiac RTF inh; reconstituted cardiac thin filaments, calcium sensitivity fluorescence; inhibition, % at 7.15 µM; actives 8% (n = 360); in the data active = inhibition above about 18%
DNA intercal 2 = counter-screen for C-LANA inhibitors: DNA intercalators | shares compounds with C-LANA FP | AID 588364 | Acridine orange-DNA displacement, fluorescence polarization | AC50, µM (doses to about 35 µM), without a hit: top-dose activity change, negative = inhibition | 20 tested, under 10 active;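 active = signal drop with an AC50 no more than ten times the top valid dose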
Keap1 Kelch bind = binds and thermally shifts human Keap1 Kelch domain | shares compounds with Keap1-Nrf2 PPI | Keap1 Kelch thermal shift, delta Tm; active compounds read high | max delta Tm, degrees C | actives 8% (n = 400) | AID 651823; in the data active = max delta Tm above about 0.48 degrees C
Sypro dye melt = counter-screen for Keap1 thermal shift hits: dye-only artifacts; shares compounds with Keap1-Nrf2 PPI; Sypro Orange dye-only thermal melt, no protein, delta Tm; top dose 26 µM; delta Tm, degrees C (test concentration not listed); 140 tested, under 10 active; AID 651858;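 active = at highest dose tested, delta Tm positive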
eLon confirm = confirmation of E. coli Lon protease inhibitors; shares compounds with eLon inh; purified E. coli Lon, fluorescence polarization; inhibition, % at 7.94 µM; actives 31% (n = 1,400); AID 602230; in the data active = inhibition above about 16%;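 also: 0% = enzyme with probe and DMSO and 100% = no enzyme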
Starred values were filed as active, the others as inactive; i = inactive; / = not tested or not shown; + = active, no number; ! = a repeat was not active.

SMILES	Cardiac RTF inh	RTF Ca sens act	eLon inh	C-LANA FP	Keap1-Nrf2 PPI	Keap1 Kelch bind	others
C/C(=N\NC(=O)C(C)Sc1ccccc1)c1ccc([N+](=O)[O-])cc1 (stereo not given)	3	0	1	0	-1	/
O=C1c2ccccc2-c2onc3ccc(N4CCCC4)c1c23	i	396*	160*	12	16*	0.22	eLon confirm=-21
CN1C[C@@H]2[C@@H]3C(=O)N(C)C(=O)[C@@H]3[C@](C)(C1=O)N2C(=O)c1ccc(Cl)c(Cl)c1	8	0	4	-1	-4	/
Cc1cc[n+](-c2[nH]c(=O)sc2/C=N/NC([S-])=Nc2ccccc2)cc1C	-66	51*	95*	48	32*	0.02	eLon confirm=33*
CC(=O)c1ccc2c(c1)C1C=CCC1C(C(=O)O)N2 (stereo not given)	/	/	38*	114*	21*	2.1*	DNA intercal 2=2%;Sypro dye melt=-33;eLon confirm=22*
O=S(=O)(c1cccs1)N1CN(Cc2cccs2)c2nc3ccccc3nc21	0	11	18*	1	-6	/	eLon confirm=-34
CCN1C(=O)c2cccc3c(Cl)ccc(c23)C1=O	-2	3	-10	-1	2	/
Cc1ccc(C)c(S(=O)(=O)N2CCN(C(=O)CCC(=O)NCc3ccc(Cl)cc3Cl)CC2)c1	2	-6	7	-1	-1	/
CCN(C(=O)COC(=O)CC(C)c1ccccc1)c1c(N)n(Cc2ccccc2)c(=O)[nH]c1=O (stereo not given)	3	-7	5	-1	-4	/
CC(Sc1nnc(Cc2cccs2)n1C1CC1)C(=O)NC1CCS(=O)(=O)C1 (stereo not given)	-2	4	1	0	-1	/
COc1ccc(C2OC34CCCCC3C(C#N)(C#N)C2(C#N)C(=N)O4)cc1 (stereo not given)	-34	24	34*	45	22*	-0.08	Sypro dye melt=-27;eLon confirm=34*
O=C(C[n+]1ccc(/C=C/c2ccccc2)cc1)c1ccc2c(c1)OCCO2	2	-1	4	-2	-1	/
O=c1[nH]c(=S)[nH]c2c1C(c1ccc(Br)cc1)c1c([nH]c(=S)[nH]c1=O)O2	69*	-51	32*	112*	45*	-0.12	RTF inh confirm=1;Sypro dye melt=-26;eLon confirm=-49
O=[N+]([O-])c1ccc2[nH]c(O)c(N=Nc3ccc(F)cc3)c2c1	-5	1	-2	0	2	/
CSc1ccc(/C=c2\s/c(=C\C(=O)C(C)(C)C)n(CC(=O)NCCC3=CCCCC3)c2=O)cc1	4	8	-8	17	7	/
Cc1cccc(N2C(=O)c3cccc4c(N)ccc(c34)C2=O)c1	i	+	+	135*	75*	-0.12	Sypro dye melt=-26;eLon confirm=+
CCC1(c2ccccc2)NC(=O)N(CC(=O)Nc2ccc(OC)nc2)C1=O (stereo not given)	-80	61*	112*	88*	61*	-0.12	eLon confirm=105*
Cc1cc(C)n2c(Nc3ccc4c(c3)OCCO4)c(CC(C)C)nc2n1	/	/	-10	/	/	/
Cn1c(SCC(=O)NCC2CCCO2)nc2c(c1=O)SCC2 (stereo not given)	-9	6	52*	0	1	/	eLon confirm=1
CC(C)CN(C(=O)CCNC(=O)c1ccccc1Cl)C1CCS(=O)(=O)C1 (stereo not given)	-4	-5	9	1	-4	/
Nc1c(C(=O)Nc2ccccc2F)sc2nc(Cc3ccccc3)cc(C(F)(F)F)c12	-8	49*	-6	44	33*	-0.2	DNA intercal 2=19µM*
CC1(C)[C@@H](O[C@H]2O[C@H](C(=O)O)[C@@H](O)[C@H](O)[C@H]2O[C@@H]2O[C@H](C(=O)O)[C@@H](O)[C@H](O)[C@H]2O)CC[C@]2(C)[C@H]3C(=O)C=C4[C@@H]5C[C@@](C)(C(=O)O)CC[C@]5(C)CC[C@@]4(C)[C@]3(C)CC[C@@H]12	/	/	/	/	/	/	DNA intercal 2=-5%
COC(=O)c1ccc(/C=C(\C#N)c2nc3ccccc3s2)cc1	-9	-1	-29	0	1	/
